Results taken from PubChem BioAssay (NCATS).
Records with an inconclusive call do not appear. Activity calls are given as the source filed them. Calls come from the whole dose curve; as a rule, active = well fitted curve in the direction sought with a large enough effect; inconclusive = small, poorly fitted or top-dose-only effect, or another doubt; inactive = no such curve, though single readings can be large; an effect the other way counts as inactive or inconclusive.

Experiments:
[1] = tested on: MCC-13; experiment: qHTS assay to identify novel small-molecules to repurpose for Merkel cell carcinoma treatment (AID 1296009); conditions: MCC and control cell lines, CellTiter-Glo viability, 72 h; series mostly up to 46 µM; note: nearly all actives have a fitted effect of over 60% in size
Summary of the method: (§1)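 Cell viability, measured as CellTiter-Glo luminescence, was normalized between DMSO and no-cell wells. The cells had been exposed to 8- or 11-point compound dilutions for 72 hr at 37 degree celsius.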

[2] = tested on: MCC-26; experiment: as above; conditions: MCC and control cell lines, CellTiter-Glo viability, 72 h; series mostly up to 46 µM
Summary of the method: as §1

[3] = tested on: MKL-1; experiment: as above; conditions: MCC and control cell lines, CellTiter-Glo viability, 72 h; series mostly up to 46 µM
Summary of the method: as §1

[4] = tested on: MKL-2; experiment: as above; conditions: MCC and control cell lines, CellTiter-Glo viability, 72 h; series mostly up to 46 µM
Summary of the method: as §1

[5] = tested on: UISO; experiment: as above; conditions: MCC and control cell lines, CellTiter-Glo viability, 72 h; series mostly up to 46 µM
Summary of the method: as §1

[6] = tested on: WaGa; experiment: as above; conditions: MCC and control cell lines, CellTiter-Glo viability, 72 h; series mostly up to 46 µM
Summary of the method: as §1

[7] = tested on: C33A; experiment: Primary qHTS to identify gynecologic anti-cancer compounds using libraries of approved drugs and bioactive compounds (AID 1345084); conditions: Gynecologic cancer cell panel viability, ATPlite luminescence, 48 h; series mostly up to 57.5 µM; note: nearly all actives have a fitted effect of over 55% in size
Summary of the method: (§2)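 Cells, 1,000 per well, were allowed to settle for 16 h at 37 C before compound addition. Five concentrations were tested for 48 h, and viability was read by ATPlite luminescence after 15 min at room temperature.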

[8] = tested on: CAOV3; experiment: as above; conditions: Gynecologic cancer cell panel viability, ATPlite luminescence, 48 h; series mostly up to 57.5 µM
Summary of the method: as §2

[9] = tested on: CASKI; experiment: as above; conditions: Gynecologic cancer cell panel viability, ATPlite luminescence, 48 h; series mostly up to 57.5 µM
Summary of the method: as §2

[10] = tested on: Es-2; experiment: as above; conditions: Gynecologic cancer cell panel viability, ATPlite luminescence, 48 h; series mostly up to 57.5 µM
Summary of the method: as §2

[11] = tested on: HeLa; experiment: as above; conditions: Gynecologic cancer cell panel viability, ATPlite luminescence, 48 h; series mostly up to 57.5 µM
Summary of the method: as §2

[12] = tested on: Hek293T; experiment: as above; conditions: Gynecologic cancer cell panel viability, ATPlite luminescence, 48 h, control line for the selectivity index; series mostly up to 57.5 µM
Summary of the method: as §2

[13] = tested on: JEG-3; experiment: as above; conditions: Gynecologic cancer cell panel viability, ATPlite luminescence, 48 h; series mostly up to 57.5 µM
Summary of the method: as §2

[14] = tested on: OV90; experiment: as above; conditions: Gynecologic cancer cell panel viability, ATPlite luminescence, 48 h; series mostly up to 57.5 µM
Summary of the method: as §2

[15] = tested on: PA-1; experiment: as above; conditions: Gynecologic cancer cell panel viability, ATPlite luminescence, 48 h; series mostly up to 57.5 µM
Summary of the method: as §2

[16] = tested on: SKOV3; experiment: as above; conditions: Gynecologic cancer cell panel viability, ATPlite luminescence, 48 h; series mostly up to 57.5 µM
Summary of the method: as §2

[17] = tested on: Tov-21-G; experiment: as above; conditions: Gynecologic cancer cell panel viability, ATPlite luminescence, 48 h; series mostly up to 57.5 µM
Summary of the method: as §2

[18] = tested on: Tov112D; experiment: as above; conditions: Gynecologic cancer cell panel viability, ATPlite luminescence, 48 h; series mostly up to 57.5 µM
Summary of the method: as §2

[19] = tested on: NIH3T3; experiment: qHTS assay to identify novel small-molecules to repurpose for Merkel cell carcinoma treatment (AID 1296009); conditions: MCC and control cell lines, CellTiter-Glo viability, 72 h; at 44.8 µM (top of the series) unless noted; note: nearly all actives have a fitted effect of over 60% in size
Summary of the method: as §1

Measured: Potency

NC(=O)CCCCC1CCSS1 (stereo not drawn)
not listed: [19]
inactive: all other assays above

CC(=O)OC[C@H]1O[C@@](COC(C)=O)(O[C@H]2O[C@H](COC(C)=O)[C@@H](OC(C)=O)[C@H](OC(C)=O)[C@H]2OC(C)=O)[C@@H](OC(C)=O)[C@@H]1OC(C)=O
not listed: [19]
inactive: all other assays above

CCN(CC)CCOC(=O)C(c1ccccc1)c1ccccc1
not listed: [19]
inactive: all other assays above

CN[C@@H]1[C@H](O)[C@H](NC)[C@H]2O[C@@]3(O)C(=O)C[C@@H](C)O[C@H]3O[C@@H]2[C@H]1O
not listed: [19]
inactive: all other assays above

CC(=O)Nc1cccc(O)c1
not listed: [19]
inactive: all other assays above

CC(=O)Oc1cccc(C)c1
not listed: [19]
inactive: all other assays above

O=c1[nH]cnc2nc[nH]c12
not listed: [19]
inactive: all other assays above

O[C@@H]1CO[C@H]2[C@@H]1OC[C@@H]2O
not listed: [19]
inactive: all other assays above

CCc1cccc(CC)c1NC(=O)CN(CC(=O)O)CC(=O)O
not listed: [19]
inactive: all other assays above

COc1ccccc1Oc1c(NS(=O)(=O)c2ccc(C(C)(C)C)cc2)nc(-c2ncccn2)nc1OCCO
not listed: [1] | [2]
inactive: all other assays above

COc1ccc(Cc2cnc(N)nc2N)cc1OC
not listed: [8] | [16] | [19]
inactive: all other assays above

CC(C)(C)NCC(O)COc1cccc2c1CCC(=O)N2 (stereo not drawn)
not listed: [2] | [19]
inactive: all other assays above

CC(=O)N[C@@H](Cc1ccc(O)cc1)C(=O)O
not listed: [2] | [8] | [19]
inactive: all other assays above

CC(=O)N[C@H]1[C@H]([C@H](O)[C@H](O)CO)OC(C(=O)O)=C[C@@H]1N=C(N)N
not listed: [2] | [8]
inactive: all other assays above

C[C@H]1COc2c(C3(N)CC3)c(F)cc3c(=O)c(C(=O)O)cn1c23
not listed: [2] | [19]
inactive: all other assays above

O=C(NCN1CCOCC1)c1cnccn1
not listed: [8] | [19]
inactive: all other assays above

CC(C)CCOC(=O)c1ccc(N(C)C)cc1
not listed: [2] | [19]
inactive: all other assays above

NS(=O)(=O)c1ccc(C(=O)O)cc1
not listed: [2] | [8] | [19]
inactive: all other assays above

O=C(O)C(S)C(S)C(=O)O (stereo not drawn)
not listed: [2] | [8]
inactive: all other assays above

O=C(O)COC(=O)Cc1ccccc1Nc1c(Cl)cccc1Cl
not listed: [2] | [16] | [19]
inactive: all other assays above

CCCCCCCC(=O)OCC(COC(=O)CCCCCCC)OC(=O)CCCCCCC
not listed: [2] | [8] | [19]
inactive: all other assays above

CC(=O)SC[C@@H](Cc1ccccc1)C(=O)NCC(=O)OCc1ccccc1
not listed: [8] | [19]
inactive: all other assays above

CC(=O)Nc1ccccc1
not listed: [2]
inactive: all other assays above

CCc1nnc(NS(=O)(=O)c2ccc(N)cc2)s1
not listed: [8] | [19]
inactive: all other assays above
